Records with an inconclusive call do not appear. Activity calls are given as the source filed them. Rule for the calls, unless noted: active = hit-call score of the fitted dose curve at least 0.9, where 1 is the maximum; inactive = score below 0.9.

This note sets out measurements from PubChem BioAssay (EPA / NIEHS).

In assay [1] the target is Retinoic acid receptor RXR-alpha (Homo sapiens) (UniProt P19793). Kind of assay: ATG_RXRa_TRANS: Attagene TRANS-FACTORIAL HepG2 Assay for human Retinoid X Receptor alpha (RXRa) (AID 2283012; active = hit-call score of the fitted dose curve at least 0.9, where 1 is the maximum). A digest of the protocol: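 Read-out: fluorescent reporter-transcript fragments quantified by capillary electrophoresis after RT-PCR. Transiently transfected HepG2 cells carrying GAL4-UAS reporters and NR-GAL4 chimeras were exposed to chemical for 24 h; activity scored as increase over DMSO.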
Retinoic acid receptor RXR-alpha (Homo sapiens), sequence (P19793 whole entry, looked up, the tested form may be a part): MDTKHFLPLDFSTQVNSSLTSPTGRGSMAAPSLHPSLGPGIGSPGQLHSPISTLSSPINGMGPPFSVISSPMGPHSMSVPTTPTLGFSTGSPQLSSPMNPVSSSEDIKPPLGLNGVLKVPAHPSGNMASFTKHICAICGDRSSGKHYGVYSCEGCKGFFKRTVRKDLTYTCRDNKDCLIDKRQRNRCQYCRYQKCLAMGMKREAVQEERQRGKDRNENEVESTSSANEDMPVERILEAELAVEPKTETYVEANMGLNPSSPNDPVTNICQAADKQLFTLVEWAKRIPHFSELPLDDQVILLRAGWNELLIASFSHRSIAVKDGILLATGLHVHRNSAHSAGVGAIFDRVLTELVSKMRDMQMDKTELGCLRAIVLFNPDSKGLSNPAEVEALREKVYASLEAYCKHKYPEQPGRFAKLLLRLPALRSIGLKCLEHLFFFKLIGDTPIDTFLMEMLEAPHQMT

Assay [2] deals with human Retinoid X Receptor beta (RXRb), RXRB (gene 6257) (UniProt P28702). Kind of assay: ATG_RXRb_TRANS: Attagene TRANS-FACTORIAL HepG2 Assay for human Retinoid X Receptor beta (RXRb) (AID 2283013; active = hit-call score of the fitted dose curve at least 0.9, where 1 is the maximum). In outline:
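Read-out: reporter mRNA induction via RT-PCR plus capillary electrophoresis fluorescence, analysed as signal increase relative to DMSO. Cells were human HepG2, transiently transfected with GAL4-UAS reporter constructs and chimeric receptor-Gal4 fusions, dosed for 24 h.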

Assay [3] deals with human Thyroid Receptor alpha (THRa1), THRA (gene 7067) (UniProt P10827). Nature of the assay: ATG_THRa1_TRANS: Attagene TRANS-FACTORIAL HepG2 Assay for human Thyroid Receptor alpha (THRa1) (AID 2283014; active = hit-call score of the fitted dose curve at least 0.9, where 1 is the maximum). In outline:
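Reporter transcript induction, read by capillary electrophoresis of 6-FAM-labelled RT-PCR products, reflects activity of a transfected THRa1-Gal4 fusion in HepG2 liver cells. Cells were dosed for 24 h; activity was fitted in the positive direction against DMSO.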

Read-out in assay [4]: E-selectin (Homo sapiens) (UniProt P16581)
Kind of assay: BSK_3C_Eselectin: BioMAP Diversity Plus: 3C Assay for Eselectin Biomarker Activity (AID 2283015).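 For outcome: cell surface E-selectin protein quantified by ELISA 24 h after dosing.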 The following applies: primary human endothelial cells (HUVEC); actives raise or lower the signal. A digest of the protocol: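 ELISA read-out of E-selectin on endothelial monolayers after 24 h chemical treatment. Human umbilical vein primary cells served as the system, with DMSO defining baseline activity for bidirectional fitting.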

Read-out in assay [5]: Interleukin-1 alpha (IL1a), IL1A (gene 3552)
Kind of assay: BSK_BE3C_IL1a: BioMAP Diversity Plus: BE3C Assay for Interleukin-1 alpha (IL1a) Biomarker Activity (AID 2283016). The following applies: primary human bronchial epithelial cells; actives raise or lower the signal. In outline:
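ELISA read-out of IL-1a from human lung bronchial epithelial primary cells, 24 h post-dose. Gain or loss of signal fitted relative to DMSO negative control.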

Read-out in assay [6]: Monocyte Chemoattractant Protein-1 (MCP1), CCL2 (gene 6347)
Kind of assay: BSK_3C_MCP1: BioMAP Diversity Plus: 3C Assay for Monocyte Chemoattractant Protein-1 (MCP1) Biomarker Activity (AID 2283017). The following applies: primary human endothelial cells (HUVEC); actives raise or lower the signal. A digest of the protocol:
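ELISA read-out of MCP-1 from human umbilical vein endothelial cell cultures harvested 24 h post-dosing. Gain or loss of signal was fitted relative to DMSO.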

Read-out in assay [7]: Monocyte Chemoattractant Protein-1 (MCP1), CCL2 (gene 6347)
Nature of the assay: BSK_4H_MCP1: BioMAP Diversity Plus: 4H Assay for Monocyte Chemoattractant Protein-1 (MCP1) Biomarker Activity (AID 2283018). Particulars: primary human endothelial cells (HUVEC); actives raise or lower the signal. A digest of the protocol: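 HUVEC primary cells, 24 h post-dose, MCP-1 by ELISA. Gain or loss of signal fitted bidirectionally vs DMSO baseline. Cytotoxicity: SRB stain (0.1% after 10% TCA fixation), read 560 nm, parallel cultures.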

Read-out in assay [8]: Human Leukocyte Antigen - DR isotype (HLADR), HLA-DRA (gene 3122)
Kind of assay: BSK_3C_HLADR: BioMAP Diversity Plus: 3C Assay for Human Leukocyte Antigen - DR isotype (HLADR) Biomarker Activity (AID 2283019). Particulars: primary human endothelial cells (HUVEC); actives raise or lower the signal. A digest of the protocol: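 ELISA readout of surface HLA-DR on human umbilical vein endothelium, taken 24 h after chemical treatment. Gain- and loss-of-signal were both fitted relative to DMSO.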

Read-out in assay [9]: Interleukin-8 (IL8), CXCL8 (gene 3576)
Nature of the assay: BSK_3C_IL8: BioMAP Diversity Plus: 3C Assay for Interleukin-8 (IL8) Biomarker Activity (AID 2283020). Particulars: primary human endothelial cells (HUVEC); actives raise or lower the signal. A digest of the protocol: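 HUVEC, 3C stimulation; 24 h compound exposure; IL-8 read by ELISA; gain or loss of signal fitted relative to DMSO control.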

Read-out in assay [10]: Monokine induced gamma interferon (MIG), CXCL9 (gene 4283)
Nature of the assay: BSK_3C_MIG: BioMAP Diversity Plus: 3C Assay for Monokine induced gamma interferon (MIG) Biomarker Activity (AID 2283021).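 For AC50: MIG protein level measured by immunoassay in the treated endothelial cultures.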 The following applies: primary human endothelial cells (HUVEC); actives raise or lower the signal. In outline: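 HUVEC, 3C system; 24 h chemical exposure; MIG by ELISA; bidirectional fit vs DMSO baseline.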

The target of assay [11] is human Vitamin D Receptor (VDR), VDR (gene 7421) (UniProt P11473). Kind of assay: ATG_VDR_TRANS: Attagene TRANS-FACTORIAL HepG2 Assay for human Vitamin D Receptor (VDR) (AID 2283022; active = hit-call score of the fitted dose curve at least 0.9, where 1 is the maximum). In outline: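 Steps: transfect HepG2 with GAL4-UAS-driven reporter constructs; dose compounds 24 h; isolate RNA, reverse-transcribe, PCR-amplify with 6-FAM-labelled primer extension and HpaI digestion; quantify fragments by capillary electrophoresis relative to DMSO.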
human Vitamin D Receptor (VDR), VDR (gene 7421), sequence (P11473 whole entry, looked up, the tested form may be a part): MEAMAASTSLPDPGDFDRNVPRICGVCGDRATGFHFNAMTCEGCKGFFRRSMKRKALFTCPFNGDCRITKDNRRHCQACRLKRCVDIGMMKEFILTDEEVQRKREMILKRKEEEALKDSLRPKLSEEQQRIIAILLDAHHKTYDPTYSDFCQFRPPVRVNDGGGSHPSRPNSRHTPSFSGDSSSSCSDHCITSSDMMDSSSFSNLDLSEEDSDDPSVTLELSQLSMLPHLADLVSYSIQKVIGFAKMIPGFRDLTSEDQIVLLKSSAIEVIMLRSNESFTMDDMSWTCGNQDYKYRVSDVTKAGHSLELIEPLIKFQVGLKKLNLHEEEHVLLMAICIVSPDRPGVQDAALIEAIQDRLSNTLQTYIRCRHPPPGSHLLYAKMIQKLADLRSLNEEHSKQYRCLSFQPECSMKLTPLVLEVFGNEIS

Assay [12] can be described thus: BSK_3C_SRB: Viability Assessment in the BioMAP Diversity Plus: 3C Assay (AID 2283023).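 Note: fitted both ways against DMSO so a hit may be signal rise or drop.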 The following applies: primary human endothelial cells (HUVEC). In outline:
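Absorbance at 560 nm of sulforhodamine B-stained (0.1%) total protein served as a cytotoxicity readout in human umbilical vein endothelial cells, 24 h after chemical treatment. Signal was fitted bidirectionally relative to DMSO.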

Read-out in assay [13]: Matrix Metallopeptidase 1 (MMP1), MMP1 (gene 4312)
Nature of the assay: BSK_BE3C_MMP1: BioMAP Diversity Plus: BE3C Assay for Matrix Metallopeptidase 1 (MMP1) Biomarker Activity (AID 2283024). Particulars: primary human bronchial epithelial cells; actives raise or lower the signal. A digest of the protocol: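 ELISA read-out of MMP1 in human lung bronchial epithelial primary cultures, 24 h post-dose; bidirectional curve fit vs DMSO baseline, gain or loss of signal scored.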

The nature of assay [14]: BSK_3C_Vis: BioMAP Diversity Plus: 3C Assay for Morphology Visualization (AID 2283025).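 Note: fitted both ways so gain or loss versus DMSO counts.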 The following applies: primary human endothelial cells (HUVEC). In outline: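 HUVEC, 3C system; light microscopy of morphology at 24 h post-dose. Bidirectional fit vs DMSO baseline. Secondary readout, background-control function.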
Read-out in assay [15]: Pselectin, SELP (gene 6403)
Kind of assay: BSK_4H_Pselectin: BioMAP Diversity Plus: 4H Assay for Pselectin Biomarker Activity (AID 2283026). The following applies: primary human endothelial cells (HUVEC); actives raise or lower the signal. A digest of the protocol: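 HUVEC, 24 h chemical exposure; P-selectin read by ELISA. Bidirectional curve fit vs DMSO baseline; gain or loss of signal scored.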

Assay [16] can be described thus: BSK_4H_SRB: Viability Assessment in the BioMAP Diversity Plus: 4H Assay (AID 2283027).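 For AC50: curves fitted both ways versus DMSO so AC50 may be loss or gain.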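 Note: cells exposed to compound for 24 h before staining.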 The following applies: primary human endothelial cells (HUVEC). A digest of the protocol:
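HUVEC, 24 h post-dose; 10% TCA fix, 0.1% SRB stain, A560 nm. Total protein = overt cytotoxicity, parallel to biomarker read. Bidirectional fit vs DMSO baseline.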

A short description of assay [17]: BSK_BE3C_SRB: Viability Assessment in the BioMAP Diversity Plus: BE3C Assay (AID 2283028).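 For AC50: fitted both ways so AC50 may mark signal gain or loss versus DMSO.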 Particulars: primary human bronchial epithelial cells. In outline:
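Cells (human bronchial epithelial, primary) are treated with chemicals, and after 24 h the parallel cultures are fixed in 10% TCA. These are then stained with 0.1% SRB and read at 560 nm. Gain or loss of signal is fitted relative to DMSO.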

Read-out in assay [18]: Thrombomodulin, THBD (gene 7056)
Kind of assay: BSK_3C_Thrombomodulin: BioMAP Diversity Plus: 3C Assay for Thrombomodulin Biomarker Activity (AID 2283029). The following applies: primary human endothelial cells (HUVEC); actives raise or lower the signal. A digest of the protocol:
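HUVEC, 3C conditions; compound 24 h; thrombomodulin by ELISA; bidirectional curve fit vs DMSO baseline; parallel SRB total-protein staining for cytotoxicity.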

Read-out in assay [19]: Urokinase-type plasminogen activator receptor (uPAR), PLAUR (gene 5329)
Nature of the assay: BSK_4H_uPAR: BioMAP Diversity Plus: 4H Assay for Urokinase-type plasminogen activator receptor (uPAR) Biomarker Activity (AID 2283030). The following applies: primary human endothelial cells (HUVEC); actives raise or lower the signal. A digest of the protocol:
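Cell-surface uPAR ELISA signal, measured 24 h after dosing human umbilical vein endothelial cells, was analyzed with bidirectional fitting relative to DMSO. Parallel SRB staining of total protein tracked overt cytotoxicity.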

Read-out in assay [20]: Vascular endothelial growth factor receptor 2 (Homo sapiens) (UniProt P35968)
Nature of the assay: BSK_4H_VEGFRII: BioMAP Diversity Plus: 4H Assay for Vascular endothelial growth factor receptor 2 (VEGFR2) Biomarker Activity (AID 2283031). The following applies: primary human endothelial cells (HUVEC); actives raise or lower the signal. In outline:
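ELISA read-out of VEGFRII in primary human umbilical vein endothelium, taken 24 h after chemical treatment. Responses are expressed relative to DMSO, with bidirectional fitting.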

E-selectin (Homo sapiens), sequence (P16581 whole entry, looked up): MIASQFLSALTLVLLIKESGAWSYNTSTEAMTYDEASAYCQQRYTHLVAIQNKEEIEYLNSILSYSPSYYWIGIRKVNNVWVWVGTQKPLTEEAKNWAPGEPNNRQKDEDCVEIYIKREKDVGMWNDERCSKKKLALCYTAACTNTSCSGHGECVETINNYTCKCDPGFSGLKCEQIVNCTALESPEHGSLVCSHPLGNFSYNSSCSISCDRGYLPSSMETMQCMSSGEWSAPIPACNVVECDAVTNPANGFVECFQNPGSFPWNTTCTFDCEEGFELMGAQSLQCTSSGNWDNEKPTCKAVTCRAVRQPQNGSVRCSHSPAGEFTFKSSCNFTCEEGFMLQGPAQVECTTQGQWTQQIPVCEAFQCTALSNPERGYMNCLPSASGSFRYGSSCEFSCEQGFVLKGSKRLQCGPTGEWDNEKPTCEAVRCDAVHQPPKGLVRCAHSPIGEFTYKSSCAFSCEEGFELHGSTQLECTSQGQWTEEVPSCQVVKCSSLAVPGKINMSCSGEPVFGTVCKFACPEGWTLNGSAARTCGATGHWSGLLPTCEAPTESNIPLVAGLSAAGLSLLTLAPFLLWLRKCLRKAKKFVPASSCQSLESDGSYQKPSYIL
human Retinoid X Receptor beta (RXRb), RXRB (gene 6257), sequence (P28702 whole entry, looked up, the tested form may be a part): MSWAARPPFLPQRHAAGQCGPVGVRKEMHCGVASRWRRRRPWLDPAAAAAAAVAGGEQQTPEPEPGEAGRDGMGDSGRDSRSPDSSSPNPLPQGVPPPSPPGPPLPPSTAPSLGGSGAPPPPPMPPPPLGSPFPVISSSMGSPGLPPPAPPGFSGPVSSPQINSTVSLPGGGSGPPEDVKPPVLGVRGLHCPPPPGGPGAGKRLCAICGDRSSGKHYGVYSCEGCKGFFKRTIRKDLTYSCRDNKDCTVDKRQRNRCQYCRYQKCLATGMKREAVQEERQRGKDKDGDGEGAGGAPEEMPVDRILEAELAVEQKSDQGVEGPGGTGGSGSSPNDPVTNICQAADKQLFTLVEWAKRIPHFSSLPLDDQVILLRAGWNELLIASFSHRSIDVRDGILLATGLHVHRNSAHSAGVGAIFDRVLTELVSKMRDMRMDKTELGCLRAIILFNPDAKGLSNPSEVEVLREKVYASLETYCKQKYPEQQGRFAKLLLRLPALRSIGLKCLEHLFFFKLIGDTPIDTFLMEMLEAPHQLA
human Thyroid Receptor alpha (THRa1), THRA (gene 7067), sequence (P10827 whole entry, looked up, the tested form may be a part): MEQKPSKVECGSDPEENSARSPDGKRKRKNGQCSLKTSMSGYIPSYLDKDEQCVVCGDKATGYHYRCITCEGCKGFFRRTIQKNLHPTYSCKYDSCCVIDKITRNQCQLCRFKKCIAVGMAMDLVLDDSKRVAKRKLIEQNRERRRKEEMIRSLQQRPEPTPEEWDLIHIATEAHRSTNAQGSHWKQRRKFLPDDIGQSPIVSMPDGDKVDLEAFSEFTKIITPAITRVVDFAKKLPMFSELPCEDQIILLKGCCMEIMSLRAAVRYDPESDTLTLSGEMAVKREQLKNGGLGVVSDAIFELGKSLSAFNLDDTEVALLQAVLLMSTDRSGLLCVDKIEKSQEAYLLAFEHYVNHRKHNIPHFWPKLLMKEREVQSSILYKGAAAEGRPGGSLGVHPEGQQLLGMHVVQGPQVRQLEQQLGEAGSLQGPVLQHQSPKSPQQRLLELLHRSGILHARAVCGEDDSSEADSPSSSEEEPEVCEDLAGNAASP

The AC50 is the concentration at which the activity in the assay is half-maximal. With `CCC[CH2][Sn]([Cl])([CH2]CCC)[CH2]CCC`, the AC50 in assay [1] is 0.245 µM (active); in assay [2], 0.0637 µM (active); in assay [4], 0.148 µM (active); in assay [5], 0.148 µM (active); in assay [6], 0.148 µM (active); in [7], 3.62 µM (active). Also, the AC50 in assay [8] was 0.148 µM (active); in assay [9], 0.155 µM (active); in [10], 0.148 µM (active); in [11], 1.92 µM (active); in [12], 0.148 µM (active); in assay [13] it was 0.148 µM (active). In addition, the AC50 in assay [14] was 5.57 µM (active); in assay [15] it was 0.148 µM (active); in assay [16], 0.148 µM (active); in assay [17], 0.148 µM (active); in assay [18], 0.486 µM (active); in [19], 0.148 µM (active). In [3], the result was inactive.

Regarding `Oc1ccc2ccc3cccc4ccc1c2c34`, the molecule was classed as inactive in [1], in assay [11], in [13], in assay [17], in assay [18] and in [20]. For the same molecule, the half-maximal activity concentration (AC50) in assay [2] is 43.3 µM (active); in assay [4], 29.9 µM (active); in assay [5], 32.4 µM (active); in assay [6], 29.7 µM (active); in [7], 14.2 µM (active); in [8] it was 26.6 µM (active). Further, the half-maximal activity concentration (AC50) in assay [9] was 32.8 µM (active); in assay [10], 37.6 µM (active); in assay [12] it was 30 µM (active); in assay [14], 37.5 µM (active); in assay [15], 31.6 µM (active); in assay [16], 31.5 µM (active). Moreover, the AC50 in assay [19] is 30.4 µM (active).

Regarding `ClCCOCCCl`, the result in assay [1], in assay [2], in assay [3], in [4], in assay [5] and in assay [6] was inactive. The result in [7], in assay [8], in [9], in [10], in assay [12] and in assay [13] was inactive. Besides, the outcome in assay [14], in [16], in [17], in [18], in assay [19] and in [20] was inactive.

Consider `O=C(Nc1ccccc1)c1ccccc1I`, for which the outcome in assay [1], in [2], in [3], in [4], in assay [5] and in assay [6] was inactive. Besides, the result in assay [7], in [8], in assay [9], in assay [10], in assay [12] and in assay [13] was inactive. Moreover, the result in [14], in [15], in assay [16], in [17], in assay [18] and in [19] was inactive. For the same molecule, the result in assay [20] was inactive.

As to `Oc1ccccc1Cl`, the molecule was called inactive in assay [1], in [2], in assay [4], in [5], in assay [6] and in assay [7]. Besides, the outcome in assay [8], in assay [9], in [10], in assay [11], in assay [12] and in assay [13] was inactive. The outcome in assay [14], in assay [15], in assay [16], in assay [17], in [18] and in assay [19] was inactive. The result in [20] was inactive.

Take `Nc1ccc([N+](=O)[O-])cc1`: the result in [1], in assay [2], in assay [3], in assay [4], in assay [5] and in assay [6] was inactive. In addition, the result in assay [7], in assay [8], in [9], in [10], in [11] and in assay [12] was inactive. The outcome in assay [13], in assay [14], in [15], in assay [16], in [17] and in [18] was inactive. Also, the result in [19] and in [20] was inactive.

For the molecule `Cc1cccc(N)c1N`, the outcome in assay [1], in assay [3], in assay [5], in assay [6], in assay [7] and in [9] was inactive. In addition, the result in assay [10], in assay [12], in assay [13], in assay [14], in assay [16] and in assay [17] was inactive. For the same molecule, the outcome in assay [18], in assay [19] and in [20] was inactive. In addition, the values for the AC50 in assay [2], in assay [4] and in assay [8] were 46.1 µM (active), 30.3 µM (active) and 25.9 µM (active), respectively.
